RE007 growth inh – less growth of the S. pombe RE007 Vpr strain | S. pombe RE007 Vpr strain, BacTiter-Glo ATP luminescence, 24 h | Potency, µM (highest dose often 92.2 µM), hits mostly inhibitors | AID 651644 | hit rate 0.21% among 360,000; active means well fitted falling curve with a large enough effect; inconclusive means small, poorly fitted or top-dose-only effect; inactive means no such curve, though single readings can be large or run the other way; further: nearly all actives have a fitted effect of over 50% in size
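Fission yeast RE007 carrying one integrated HIV-1 vpr copy, seeded at OD 0.01 in PMG+AL medium with 23 nL pinned compound. Grown 24 h at 30 degrees; viability read by BacTiter-Glo luminescence after 5 min.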
NS1 function inh – inhibitors of influenza NS1 protein function | Potency, µM (titrated, usually from 46.1 µM) | hit rate 0.4% among 270,000; further: actives are rising curves; nearly all actives have a fitted effect of over 50% in size
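A cell-based growth assay was used: compounds that relieve NS1-induced slow growth of budding yeast raise OD600. Assay medium was yeast nitrogen base with ammonium sulphate and -URA supplement, pH 6.0, with 2% galactose.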
SARS PLpro yeast – SARS-CoV PLP inhibition in yeast | AID 485353 | S. cerevisiae expressing SARS-CoV PLpro, growth rescue | hit rate 0.19% among 330,000 | Potency, µM (titrated, usually from 32.9 µM), hits mostly activators; further: nearly all actives have a fitted effect of over 55% in size
Pf growth 48h – P. falciparum growth inhibition at 48 hours (one generation). P. falciparum luciferase growth in erythrocytes, 48 h. Potency, µM (titrated, usually from 28.7 µM), usual class: inhibitors. hit rate 5.9% among 310,000; active means well fitted inhibition curve with a large enough effect; inconclusive means small, poorly fitted or top-dose-only effect, or another doubt; inactive means no such curve, though single readings can be large or run the other way
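Growth was read as firefly luciferase luminescence after a 48 h, 37 C, 5% CO2 exposure of compounds to reporter-bearing P. falciparum cultures (0.1% parasitemia, 2% hematocrit final) in Albumax-supplemented RPMI 1640.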
Pf growth 96h – P. falciparum growth inhibition at 96 hour, primary screen for plastid delayed-death inhibitors. P. falciparum luciferase reporter growth, 96 h. Potency, µM (doses to about 28.7 µM), usual class: inhibitors. hit rate 6.9% among 320,000. AID 504834; active means well fitted inhibition curve with a large enough effect; inconclusive means small, poorly fitted or top-dose-only effect, or another doubt; inactive means no such curve, though single readings can be large or run the other way
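Infected RBCs, 2% Hct / 0.05% parasitemia final; luciferase-reporter P. falciparum; cpd 96 h, 37 C, 5% CO2; luciferase detection reagent; luminescence.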
Of the large screens only hits and unclear results are named; the others gave an inactive call; ! = not active in a repeat. Rows were chosen to be rich in hits. Some 9.5% of all compounds tested hit in one or more screens of this group. Unless noted, the call rests on the fitted dose curve.

CC(C)(C)NC[C@H](O)c1cc(O)cc(O)c1	none (no result: RE007 growth inh, NS1 function inh, SARS PLpro yeast)
CCOC(=O)c1cc(-c2ccccc2)n(CC(=O)O)c1C	none
CCCOc1ccc(C(=O)Nc2ccc(N3CCN(C(=O)c4ccco4)CC3)cc2)cc1	SARS PLpro yeast inconclusive, Pf growth 48h inconclusive, Pf growth 96h inconclusive
c1ccc(CN2CCN(c3ncccn3)CC2)cc1	none
Cc1cc(C)nc(SCC(=O)c2ccc(C)c(C)c2)n1	Pf growth 96h 9.3µM
CCC(C(=O)NC1CCCCCC1)c1ccccc1 (configuration not stated)	none (no result: NS1 function inh, SARS PLpro yeast, Pf growth 48h, Pf growth 96h)
CCc1cccc(N(C(=O)c2csnn2)C(C(=O)NC2CCCCC2)c2ccncc2)c1 (configuration not stated)	none
O=C(Cc1ccc(-n2cccc2)cc1)NC1CCCCCC1	Pf growth 96h 15µM
O=c1oc(CCO)cc2ccc(Br)cc12	none (no result: NS1 function inh, Pf growth 48h, Pf growth 96h)
O=C(Cn1cncn1)NCc1cc(F)ccc1F	Pf growth 96h inconclusive
O=C(Nc1ccccc1N1CCCC1)C1CCN(C(=O)c2ccc(Cl)cc2)CC1	Pf growth 48h inconclusive, Pf growth 96h inconclusive (no result: NS1 function inh)
COc1ccccc1/C=C/CN1CCCC(CO)(Cc2cccc(Cl)c2)C1 (configuration not stated)	Pf growth 48h inconclusive
COC(=O)C1=CN(c2ccc(OC)cc2)C=C(C(=O)OC)C1c1cc(OC)c(OC)cc1OC	Pf growth 96h 4.1µM
Cc1cccc(C)c1N=Nc1c(C)cc(O)cc1C	RE007 growth inh 25µM, Pf growth 96h inconclusive
CCOC(CCNC(=O)c1cc(-c2cccs2)nc2ccccc12)OCC	none
CC(C)(C)CN1CCC(n2nccc2NC(=O)c2ccccc2Cl)CC1	none
Cc1ccc(C(=O)N/C(=C\c2cccs2)C(=O)N2CCOCC2)cc1C	none
COc1cccc(C(C(=O)NCC2CCCO2)N(C(=O)Cn2nnc3ccccc32)c2ccc(NC(C)=O)cc2)c1 (configuration not stated)	Pf growth 48h inconclusive
COc1ccc(CN2CCc3ccc(NC(=O)CCc4ccccc4OC)cc3C2)c(O)c1	Pf growth 48h 2.1µM
COc1cc(/C=N/Nc2ccc(Cl)c(C(=O)O)c2)ccc1OC(=O)c1ccco1	none (no result: NS1 function inh)
COc1ccc(-c2[nH]ncc2CNCc2cc(C)n(C)n2)c(F)c1	none
Oc1[nH]c2ccc(Br)cc2c1N=NC(=S)NCC1CCCO1 (configuration not stated)	Pf growth 48h 5.9µM, Pf growth 96h inconclusive
CCOc1ccc(CCNC(=O)c2cccc(S(=O)(=O)N3CCCC3)c2)cc1OCC	Pf growth 48h 11.7µM, Pf growth 96h inconclusive (no result: NS1 function inh)
COc1cc(CNC(C)C23CC4CC(CC(C4)C2)C3)ccc1OCC(=O)NC(C)(C)C (configuration not stated)	Pf growth 48h 10µM
Cc1cc(Nc2ccc(C(C)C)cc2)n2ncnc2n1	Pf growth 48h 1µM
N#Cc1c(N)c(C#N)c(-c2ccc3c(c2)OCO3)c2c1CCCC2	Pf growth 48h inconclusive, Pf growth 96h inconclusive
Cc1ccc(NC(=O)c2ccc(-n3cncn3)c([N+](=O)[O-])c2)cc1	Pf growth 48h inconclusive, Pf growth 96h inconclusive
COc1cc(C(=O)Nc2cc(-c3cn4cccnc4n3)ccc2C)cc(OC)c1OC	Pf growth 96h inconclusive (no result: NS1 function inh)
CN1CCCCC1(C)C(=O)NCc1ccc(C(C)(C)C)cc1 (configuration not stated)	none (no result: NS1 function inh, SARS PLpro yeast, Pf growth 48h, Pf growth 96h)
O=C(N/N=C/c1cc2c(c([N+](=O)[O-])c1)OCO2)c1ccncc1	Pf growth 96h 2.3µM
C[C@H](Br)C(=O)c1ccc2cc(Br)c3ccccc3c2c1	none (no result: RE007 growth inh, SARS PLpro yeast, Pf growth 48h, Pf growth 96h)
COc1ccc(Cc2nnc(NC(=O)c3ccccc3F)s2)cc1OC	Pf growth 96h inconclusive
CCCOc1ccc(/C(O)=C2/C(=O)C(=O)N(CCOC)C2c2cccnc2)cc1 (configuration not stated)	Pf growth 48h 1µM, Pf growth 96h inconclusive (no result: RE007 growth inh)
C=CCn1c(SCC(=O)NCC2CCCO2)nnc1-c1ccncc1 (configuration not stated)	none (no result: NS1 function inh)
O=C(CSc1nnc(-c2ccccn2)n1Cc1ccccc1)NC1CCCC1	Pf growth 48h 8.3µM, Pf growth 96h inconclusive
CCc1ccccc1NC(=O)CNC(=O)c1cc(C2CC2)nn1-c1ccccc1	Pf growth 48h inconclusive, Pf growth 96h inconclusive (no result: NS1 function inh)
COc1cccc(CC2(CO)CCCN(S(=O)(=O)N(C)C)C2)c1 (configuration not stated)	Pf growth 96h 6.57µM
CC1(C)Cc2cccc(Oc3ccc(S(=O)(=O)N4CCCC4)cn3)c2O1	Pf growth 48h 12µM, Pf growth 96h inconclusive (no result: NS1 function inh)
Cc1cccc(Nc2cc(C)c3c(O)cccc3n2)c1C	Pf growth 48h 0.74µM
CCCCOCCOCCOCc1cc2c(cc1CCC)OCO2	none (no result: RE007 growth inh, NS1 function inh, SARS PLpro yeast)
O=C(c1ccc(Cl)c(S(=O)(=O)NCc2cccnc2)c1)N1CCCC1	none (no result: NS1 function inh)
C[C@H](C(=O)c1ccccc1)C(c1ccccc1)N1CCOCC1 (some centres not stated)	none (no result: RE007 growth inh, SARS PLpro yeast, Pf growth 48h, Pf growth 96h)
COc1cccc(C(=O)CSc2nccn2C)c1	Pf growth 96h 12µM
CCc1nc2ccc(C(=O)N3CCN(C(C)=O)CC3)cn2c1N(C)C(=O)c1cccc(OC)c1	none (no result: NS1 function inh, SARS PLpro yeast, Pf growth 48h, Pf growth 96h)
N#Cc1ccccc1Oc1ccc(S(=O)(=O)N2CCCCC2)cn1	none (no result: NS1 function inh)
c1ccc(-n2ccnc2)cc1	none
Cc1c(S(=O)(=O)N2CCN(C(c3ccccc3)c3ccccc3)CC2)c(=O)n(C)c(=O)n1C	Pf growth 48h 1.7µM, Pf growth 96h 2.3µM
CC(/C=N/NC(=O)c1ccncc1)=C\c1ccc(C(C)C)cc1	Pf growth 48h 4.7µM, Pf growth 96h 5.2µM
CCC(C)N(C(=O)Cn1nnc2ccccc21)C(C(=O)NCc1ccco1)c1cccc(OC)c1 (configuration not stated)	Pf growth 96h 10µM
O=C1/C(=C\c2ccccc2)C2OCC=C3CN4CCC56c7ccccc7N1C5C2C3CC46 (configuration not stated)	Pf growth 48h 2.33µM, Pf growth 96h 2.62µM (no result: RE007 growth inh)
COCCN(C(C)=O)c1nnc(-c2cnccn2)s1	Pf growth 96h 2.3µM
CCOc1ccc(CCNC(=O)c2cccc(C#N)c2)cc1OCC	Pf growth 48h 10.4µM, Pf growth 96h inconclusive (no result: NS1 function inh)
O=C(NCCCn1ccnc1)c1ccc(-c2cccc(C(F)(F)F)c2)o1	none (no result: NS1 function inh, Pf growth 48h, Pf growth 96h)
CC[N+](C)(CC)CCOC(=O)C(O)(c1ccccc1)C1CCCCC1 (configuration not stated)	Pf growth 48h 11.7µM!, Pf growth 96h 13.1µM!
CC1c2cc3c(cc2CCN1C(=O)c1cccc(F)c1)OCCCO3 (configuration not stated)	Pf growth 96h inconclusive
CCCNC(=O)C1(C)CCCN(Cc2ccccc2C#N)C1 (configuration not stated)	none (no result: NS1 function inh, SARS PLpro yeast, Pf growth 48h, Pf growth 96h)
COC(=O)c1ccccc1NC(=S)N(Cc1ccc2c(c1)OCO2)Cc1cc2ccc(C)cc2[nH]c1=O	NS1 function inh inconclusive, Pf growth 48h 9.3µM, Pf growth 96h inconclusive
COc1ccc(CNC(=O)C(c2ccc(C)o2)N(C(=O)c2csnn2)c2ccc(C(C)C)cc2)cc1 (configuration not stated)	Pf growth 48h inconclusive

Compound activity deposited in PubChem BioAssay by National Center for Advancing Translational Sciences (NCATS).
